From PubChem BioAssay (NCATS) come the findings set out here.

Values joined by “and” are separate entries in the source; they are usually repeats but may differ in a detail not shown here. Identical values can stand only once. Results filed as inconclusive are left out. Values without a mark were called inactive. Active and inactive are the calls of the source. Calls follow the shape of the dose curve; as a rule, active = well fitted curve in the direction sought with a large enough effect; inconclusive = small, poorly fitted or top-dose-only effect, or another doubt; inactive = no such curve, though single readings can be large; an effect the other way counts as inactive or inconclusive.

One assay relates to CRL-7250. In words: Cytotoxic Profiling of Annotated Libraries Using Quantitative High-Throughput Screening (AID 1296008). Also: nearly all actives have a fitted effect of over 60% in size. Also: potency is read from the fitted curve at half-maximal effect. As to max response: % is scaled to controls: 0 for no effect and ±100 for the full control effect. The note with it: Five cell lines viability, CellTiter-Glo ATP luminescence, 48-72 h; max response: active compounds read low. In outline: (§1)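 Cells exposed to compounds for 48 or 72 hr at 37 degrees Celsius. Viability read as ATP-coupled luminescence with CellTiter-Glo after 10 min at room temperature.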
(In general: In ATP-based viability assays light output follows the ATP content of the culture.)

For another assay, the system named is HEK293. Described as above. Particulars: Five cell lines viability, CellTiter-Glo ATP luminescence, 48-72 h; max response: active compounds read low. In outline: as §1
A further assay deals with HaCat. The assay is described as above. The note with it: Five cell lines viability, CellTiter-Glo ATP luminescence, 48-72 h; max response: active compounds read low. In outline:
as §1

The test system of another assay is KB-3-1. The assay is described as above. The note with it: Five cell lines viability, CellTiter-Glo ATP luminescence, 48-72 h; max response: active compounds read low. In outline: as §1
Assay [1] deals with NIH3T3. The description is as above. Particulars: Five cell lines viability, CellTiter-Glo ATP luminescence, 48-72 h; max response: active compounds read low. In outline: as §1
A further assay deals with MCC-13. In words: qHTS assay to identify novel small-molecules to repurpose for Merkel cell carcinoma treatment (AID 1296009). Also: nearly all actives have a fitted effect of over 60% in size. The note with it: MCC and control cell lines, CellTiter-Glo viability, 72 h; series mostly up to 46 µM. In outline:
(§2)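 Cells were treated for 72 hr at 37 degree celsius with compounds in 8- or 11-point dose response. Viability was read by CellTiter-Glo luminescence, normalized to no-cell (cytotoxicity) and DMSO controls.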
In general terms: In qHTS, concentration-response curves come from the screen itself.

In the next assay the test system is MCC-26. The description is as above. Particulars: MCC and control cell lines, CellTiter-Glo viability, 72 h; series mostly up to 46 µM. In outline: as §2
The next assay concerns MKL-1. The description is as above. The note with it: MCC and control cell lines, CellTiter-Glo viability, 72 h; series mostly up to 46 µM. In outline:
as §2

Another assay relates to MKL-2. The description is as above. The note with it: MCC and control cell lines, CellTiter-Glo viability, 72 h; series mostly up to 46 µM. In outline: as §2
A further assay relates to UISO. The assay is described as above. Particulars: MCC and control cell lines, CellTiter-Glo viability, 72 h; series mostly up to 46 µM. In outline:
as §2

In the next assay the test system is WaGa. Described as above. The note with it: MCC and control cell lines, CellTiter-Glo viability, 72 h; series mostly up to 46 µM. In outline:
as §2

The next assay has as its system C33A. Nature of the assay: Primary qHTS to identify gynecologic anti-cancer compounds using libraries of approved drugs and bioactive compounds (AID 1345084). Also: nearly all actives have a fitted effect of over 55% in size. Also: potency is read from the fitted curve at half-maximal effect. Particulars: Gynecologic cancer cell panel viability, ATPlite luminescence, 48 h; series mostly up to 57.5 µM. In outline:
(§3)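 Five-point cytotoxicity, 48 h drug exposure at 37 C, 5% CO2, on cells seeded 16 h beforehand. ATP content read by ATPlite luminescence.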

A further assay concerns CAOV3. The description is as above. Particulars: Gynecologic cancer cell panel viability, ATPlite luminescence, 48 h; series mostly up to 57.5 µM. In outline: as §3
The next assay has as its system CASKI. The assay is described as above. Particulars: Gynecologic cancer cell panel viability, ATPlite luminescence, 48 h; series mostly up to 57.5 µM. In outline:
as §3

The subject of a further assay is TAB113. Nature of the assay: qHTS profiling for inhibitors of Plasmodium falciparum proliferation (AID 504749).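 Also: 0% = DMSO vehicle and full inhibition = artemisinin control; nearly all actives have a fitted effect of over 60% in size.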 Particulars: P. falciparum in erythrocytes, SYBR Green DNA, 72 h; series mostly up to 28.7 µM. In outline:
(§4)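 P. falciparum-infected erythrocytes (0.3% parasitemia, 2.5% hematocrit) incubated with compound 72 h at 37 C, 5% CO2. Parasite DNA detected by SYBR Green after lysis, overnight at room temperature; normalised to 0.29 uM artemisinin and DMSO.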

A further assay has as its system TAB165. The assay is described as above. The note with it: P. falciparum in erythrocytes, SYBR Green DNA, 72 h; series mostly up to 28.7 µM. In outline: as §4
For the next assay, the system named is W2. The description is as above. The note with it: P. falciparum in erythrocytes, SYBR Green DNA, 72 h; series mostly up to 28.7 µM. In outline: as §4
The next assay deals with HEK293T. Nature of the assay: qHTS assay to identify novel small-molecules to repurpose for Merkel cell carcinoma treatment (AID 1296009). Also: nearly all actives have a fitted effect of over 60% in size. Particulars: MCC and control cell lines, CellTiter-Glo viability, 72 h; at 44.8 µM (top of the series). In outline: as §2
The subject of assay [2] is NIH3T3. Described as above. The note with it: MCC and control cell lines, CellTiter-Glo viability, 72 h; at 44.8 µM (top of the series) unless noted. In outline:
as §2

Regarding `CC(C)(C)OC(=O)N[C@H]1CCCCCC=C[C@@H]2C[C@@]2(C(=O)NS(=O)(=O)C2CC2)NC(=O)[C@@H]2C[C@@H](OC(=O)N3Cc4cccc(F)c4C3)CN2C1=O`, the max response is -21.2% in the assay with CRL-7250; 3.03% in the assay on HEK293; -10.7% in the assay with HaCat; 5.38% in the assay with KB-3-1; -0.939% with NIH3T3 [1]. The Potency entry with MCC-13, with MCC-26, in the assay on MKL-1, in the assay on MKL-2, in the assay on UISO and with WaGa was “inactive” each time. Further, the Potency result in the assay on C33A, in the assay with CAOV3 and with CASKI was “inactive” throughout.
In the case of `CN(C[C@@H]1COCCO1)S(=O)(=O)Nc1ccc2ccc3ncc(-c4cnn(C)c4)cc3c(=O)c2c1`, the Potency was 0.469 µM (active) in the assay on CRL-7250; 4.18 µM (active) and 6.51 µM (active) in the assay on HEK293; 10.3 µM (active) in the assay on HaCat; 7.43 µM (active) in the assay with KB-3-1; 1.32 µM (active) and 8.2 µM (active) in the assay on NIH3T3 [1]. Also, the Potency entry in the assay with MCC-13, in the assay on MKL-1, in the assay on WaGa and in the assay on CASKI was “inactive” in each case.
Take `CC(=O)N[C@@H](CS)C(=O)O`: the Potency result in the assay on TAB113, with TAB165, in the assay with W2, with MCC-13, in the assay on MCC-26 and in the assay with MKL-1 was “inactive” in each case. The Potency entry with MKL-2, with UISO, in the assay on WaGa, in the assay with C33A, with CAOV3 and in the assay on CASKI was “inactive” in each case. The max response was -25.8% in the assay on CRL-7250, -16.4% in the assay with HaCat and 0.129% with KB-3-1. Moreover, the outcome in the assay on HEK293, in the assay with NIH3T3 [1], in the assay with HEK293T and with NIH3T3 [2] was inactive.
On to `COC1CCC(N(C(=O)C2CCC(C)CC2)c2cc(C3=CCCCC3)sc2C(=O)O)CC1` (stereo not given), for which the max response was -4.75% in the assay on CRL-7250; -22.6% in the assay with HEK293; -16% in the assay with HaCat; -3.16% in the assay with KB-3-1; -0.413% with NIH3T3 [1]. The Potency result in the assay on MCC-13, with MCC-26, with MKL-1, in the assay on MKL-2, with UISO and with WaGa was “inactive” throughout.
With `COc1ccc(-c2cc(=O)c3c(O)cc(O)cc3o2)cc1O`, the call in the assay on CRL-7250 was inactive. In addition, the max response with HEK293 is -3.68%; with HaCat it was 3.57%; with KB-3-1, -19.6%; in the assay with NIH3T3 [1], -2.97%. The Potency entry in the assay with MCC-13, with MCC-26, with MKL-1 and in the assay with MKL-2 was “inactive” throughout.
In the case of `COc1cc(Nc2ncc(F)c(Nc3ccc4c(n3)NC(=O)C(C)(C)O4)n2)cc(OC)c1OC`, the Potency in the assay on CRL-7250 is 2.31 µM (active); in the assay on HEK293, 8.33 µM (active); with NIH3T3 [1], 8.2 µM (active); in the assay with CASKI it was 11.2 µM (active). Further, the max response is -23.4% in the assay with HaCat and 2.88% in the assay on KB-3-1. Besides, the Potency entry in the assay on MCC-13, in the assay with MKL-1, in the assay with MKL-2, in the assay on UISO, in the assay with WaGa and with C33A was “inactive” throughout.
For `CC(C)C(C)C=CC(C)C1CCC2C3=CC=C4CC(O)CCC4(C)C3CCC21C` (stereo not given), the max response was -1.32% with CRL-7250; 4.56% with HEK293; -0.819% in the assay on HaCat; 1.29% in the assay with KB-3-1; -6.24% in the assay with NIH3T3 [1]. Further, the Potency result with MCC-13, in the assay on MCC-26, in the assay on MKL-1, in the assay with MKL-2, in the assay on UISO and in the assay with WaGa was “inactive” in each case.
Take `CC(=O)O[C@]1(C(C)=O)CC[C@H]2[C@@H]3C=C(Cl)C4=CC(=O)[C@@H]5C[C@@H]5[C@]4(C)[C@H]3CC[C@@]21C`: the max response is -14.7% and -0.0221% in the assay on CRL-7250; 4.62% and -21.2% in the assay with HaCat; 2.19% and -8.34% with KB-3-1; -8.51% and -19.2% with NIH3T3 [1]. The Potency in the assay on HEK293 was 13 µM (active). Also, the Potency entry with MCC-13, with MCC-26, with C33A, in the assay with CAOV3 and in the assay on CASKI was “inactive” throughout.
